According to PubChem BioAssay (NCI):
This is part of a sample that, as a whole, favours compounds with a hit. Of some 83,000 tested, about 20% had one in any assay.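 For each line, cells grew in 96-well plates with the test compound present at a single concentration for 48 hours.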 Activity calls are given as the source filed them.

These molecules were tested on NCI-H226 lung (assay: NCI-60 one-dose screen, 48 h (100 = growth as untreated, 0 = no growth, -100 = all killed)). Conditions: 10 µM.
Method: Growth inhibition of the NCI-H226 human Non-Small Cell Lung tumor cell line is measured as a screen for anti-cancer activity. Cells are grown in 96 well plates and exposed to the test compound for 48 hours. Compounds are tested at a single concentration, which is 10^-5 M for most compounds. The reported endpoint is percent growth (GI% or GIPRCNT), where numbers from 0 - 100% represent growth inhibition, and numbers from -100% - 0 represent cell death. For example, a value of 40 represents 60% growth inhibition. A value of 0 means no net growth occurred over the course of the experiment. A value of -40 indicates 40% of cells at the beginning of the experiment died by the end of the experiment. A value of -100 means all cells are dead at the end of the experiment.
NCI-60 Human Tumor Cell Lines Screen was performed using the standard one-dose NCI protocol, which is described in more detail at https://dtp.cancer.gov/discovery_development/nci-60/default.htm.
Compounds with GIPRCNT values below 10 were considered active. Activity score was based on GIPRCNT using the following formula: […]
Score is 0 for GIPRCNT values of 100 or above, 50 for GIPRCNT values of 0, and 100 for GIPRCNT values of -100.

Structure (SMILES)	growth
Cc1ccccc1C1N=C2Oc3ccccc3C=C2C(=O)N1 (stereo not given)	3.49% (active)
CC1(c2ccccc2)NC(=O)NC1=O (stereo not given)	98.3% (inactive)
CC1SC(N)=NC1=O (stereo not given)	107% (inactive)
CCOC(=O)C(O)C(O)C(=O)OCC (stereo not given)	106% (inactive)
Cc1cc(N)ccc1-c1ccc(N)cc1C	102% (inactive)
C#CC(C(C)C)N(CCO)CCCC (stereo not given)	96.6% (inactive)
c1ccc2c(N3CCCCC3)ncnc2c1	87.2% (inactive)
O=C1C=CC2=C3c4cc(O)c(O)cc4CC3(O)COC2=C1O (stereo not given)	95.1% (inactive)
O=C(NCO)c1ccccc1	101% (inactive)
CCCCCC(C)(CC(=O)O)CC(=O)O	97% (inactive)
CC(C)COC(=O)COC(=O)OCCOCCOC(=O)OCC(=O)OCC(C)C	100% (inactive)
COc1ccc(C(C)C=O)cc1 (stereo not given)	111% (inactive)
C=C[Si](OC(C)=O)(OC(C)=O)OC(C)=O	111% (inactive)
COCCCC/C(=N\OCCN)c1ccc(C(F)(F)F)cc1	101% (inactive)
CCOC(=O)C1OC1c1ccccc1 (stereo not given)	100% (inactive)
CCCCCCCCCCC(C)Br (stereo not given)	101% (inactive)
CC(=O)Nc1cccc(Cl)c1C	102% (inactive)
Oc1ccc(N=Nc2ccc(Br)cc2)c(O)c1	83.6% (inactive)
COC(=O)c1cc(-c2ccc(Cl)c(Cl)c2)[nH]c(=O)c1C#N	94.6% (inactive)
COc1cc(-c2ccc(NC(=O)NC3CC3)c(OC)c2)ccc1NC(=O)NC1CC1	102% (inactive)

Structure (SMILES)	growth
CC(=O)OCC1OC(OC2=C(CC=C(C)C)C(=O)c3ccccc3C2=O)C(OC(C)=O)C(OC(C)=O)C1OC(C)=O (stereo not given)	57.1% (inactive)
CN(C)C(C)(C)CC(C)(C)C	99.7% (inactive)
S=c1nn[nH]c2ccccc12	93.8% (inactive)
CN(C)c1ccc2oc(=O)c3ccccc3c2c1	81.3% (inactive)
Clc1ccc(-c2nnc(-c3cccc4ccccc34)o2)cc1	87.6% (inactive)
CC1CC(O)CC(C)(C)C1 (stereo not given)	106% (inactive)
O=S(=O)(O)c1cc(O)c2c(N=Cc3ccccc3O)c(S(=O)(=O)O)ccc2c1	101% (inactive)
OC1OC(COC(c2ccccc2)(c2ccccc2)c2ccccc2)C(O)C(O)C1O (stereo not given)	90.1% (inactive)
CCOC(=O)C1=C(Nc2ccc(Br)cc2)C(=O)N(CC)C1	86.3% (inactive)
O=C1Cc2cc(O)ccc2O1	103% (inactive)
COc1ccccc1N1CCN(C(=S)Nc2ccccc2)CC1	99.4% (inactive)
OCc1ccc(-c2ccc(-c3ccc(CO)s3)o2)s1	-23.9% (active)
CC(C)(O)C#CC#CC(C)(C)O	79.4% (inactive)
O=c1[nH]cc(Cl)cc1O	95.5% (inactive)
C[C@]12CC[C@@H]3c4ccc(OCC(=O)O)cc4CC[C@H]3[C@@H]1CCC2=O	95.7% (inactive)
CC(=O)Nc1c(C)cc(C)cc1C	101% (inactive)
Cc1cc(N)c(S(=O)(=O)O)c(N)c1	99.6% (inactive)
FC(F)(F)c1ccc2c(c1)N(CCCN1CCN(C3CC3)CC1)c1ccccc1S2	75.4% (inactive)
COc1ccc2c(c1)CCc1c-2n[nH]c1-c1[nH]nc2c1CCc1cc(OC)ccc1-2	82.7% (inactive)
NC(=O)NC(=O)c1ccc(Cl)cc1	102% (inactive)
